Columns and labels:
[1] = target: T1, Aspartate--tRNA(Asp/Asn) ligase (Mycobacterium tuberculosis (strain ATCC 25618 / H37Rv)) (UniProt P9WFW3); test: Assay for Asp RNA synthetase-1 from Mycobacterium tuberculosis; format: functional; parameters: scale not given: direction of the effect not stated beside the values; settings: 30 µM; also: in the data most compounds retested in dose-response had high values
T1 sequence (whole entry): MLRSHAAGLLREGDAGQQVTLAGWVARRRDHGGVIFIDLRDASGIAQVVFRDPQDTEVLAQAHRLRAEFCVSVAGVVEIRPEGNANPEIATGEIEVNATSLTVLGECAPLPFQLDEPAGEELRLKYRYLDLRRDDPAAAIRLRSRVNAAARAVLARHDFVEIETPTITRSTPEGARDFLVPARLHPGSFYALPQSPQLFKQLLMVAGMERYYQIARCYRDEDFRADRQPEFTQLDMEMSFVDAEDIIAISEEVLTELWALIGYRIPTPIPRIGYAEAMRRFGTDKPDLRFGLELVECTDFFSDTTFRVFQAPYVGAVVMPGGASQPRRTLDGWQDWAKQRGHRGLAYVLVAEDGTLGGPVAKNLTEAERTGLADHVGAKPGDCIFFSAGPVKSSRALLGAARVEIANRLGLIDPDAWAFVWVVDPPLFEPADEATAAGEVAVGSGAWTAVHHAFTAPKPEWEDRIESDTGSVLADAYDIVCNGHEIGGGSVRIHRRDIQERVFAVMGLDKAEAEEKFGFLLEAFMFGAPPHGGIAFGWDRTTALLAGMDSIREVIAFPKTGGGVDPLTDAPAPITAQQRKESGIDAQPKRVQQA

[2] = target: Shiga toxin 2 (Escherichia coli O157:H7) (UniProt P09385+P09386); test: E. coli 0.157:H7 Shiga Toxin SOP - stx2 screening assay; format: functional; parameters: scale not given: direction of the effect not stated beside the values; settings: 30 µM

Row | SMILES | Percent Effect [1] [%] | Percent Effect [2] [%]
1 | COCC1c2nnn(CC3CC3)c2CCN1C(=O)Cc1cccs1 (stereo unspecified) | 4.11 | -2.97
2 | Cc1csc(C2CCCN(C(=O)c3cnc[nH]3)C2)n1 (stereo unspecified) | 5.76 | 16.6
3 | Cc1ccc(N2CCCC(NCc3ccc(C)o3)C2)nn1 (stereo unspecified) | -0.626 | -32.5
4 | Cc1nccc([C@@H]2C[C@@H]3CCN(S(C)(=O)=O)C[C@H]3O2)n1 | 2.92 | 11.1
5 | Cn1cnc2c1CCN(Cc1noc(-c3ccccc3)n1)C2 | 3.96 | 12.6
6 | O=C1[C@@H]2CCN(Cc3ccncc3)C[C@@H]2OCCN1c1ccccc1 | -1.46 | -5.4
7 | CO[C@H]1CN(C(=O)c2ccccn2)[C@@H]2CCCO[C@H]12 | 1.27 | 0.669
8 | Cc1cc(C)c(CNC(=O)N2CCCC2C(N)=O)c(=O)[nH]1 (stereo unspecified) | -6.91 | -4.4
9 | CC(C)n1ccnc1C1CCN(C(=O)C2COc3ccccc3O2)CC1 (stereo unspecified) | -1.53 | 13.2
10 | COc1ccc(F)cc1S(=O)(=O)NCC(c1cccn1C)N(C)C (stereo unspecified) | -5.43 | 9.89
11 | CCc1nc(CCNC(=O)NC2CC2)sc1C | 5.19 | -0.181
12 | O=C1CC(c2ccc(C(=O)O)cc2)c2ncn(-c3ccccc3)c2N1 (stereo unspecified) | 19.5 | -25.4
13 | COc1ccc(NC(=O)NCC(O)c2ccc(F)cc2F)c(OC)c1 (stereo unspecified) | 1.18 | -4.16
14 | Cn1cc(NS(=O)(=O)c2ccc(OC(F)(F)F)cc2)ccc1=O | 51.5 | -3.73
15 | O=C(NCCC(=O)N1CCCc2ccccc21)c1c(O)cc(F)cc1F | -3.63 | -9.36
16 | CS(=O)(=O)NCCCN1CCCCC1c1cc2ccccc2[nH]1 (stereo unspecified) | -1.17 | -11.8
17 | Cn1cc(CN2CCN(Cc3nccn3C)CC2)cn1 | -2.81 | -37.2
18 | Cc1nc(C)c(C(=O)OCCNc2ncccc2C#N)s1 | 1.71 | -15.1
19 | CN(C)CCNC(=O)c1cc(-c2cnc(N3CCCC3)nc2)cn1C | -0.309 | -17.7
20 | O=C(Nc1ccc(F)cc1)N1C[C@H]2C[C@H](C(=O)N3CCOCC3)[C@@H](C1)O2 | 0.452 | -11.7
21 | c1cncc(OCc2nnn3c2CN(Cc2ccsc2)CCC3)c1 | -0.204 | -23
22 | O=C(c1ccc(O)c(Cl)c1)N1CCC(c2n[nH]c(C3CC3)n2)CC1 | -0.597 | 0.843
23 | COc1ccc2c(c1)CN(Cc1nc3ccsc3c(=O)[nH]1)CC2 | -2.11 | 10.8

From ChEMBL document CHEMBL3988442, “University of Dundee, Small-Polar-MMV Screening Library” (2021)
